Compound activity from PubChem BioAssay.
VDR inhibitor: vitamin D3 receptor (human) inhibition | Potency, µM, for inactives: max response, negative = inhibition, actives largely listed as inhibitors | AID 504847 | VDR-SRC2-3 peptide fluorescence polarization, 2 h | P11473 | 0.93% of 400,000 active; note: potency is the fitted concentration of half-maximal effect; % is set by controls: 0 for no effect and ±100 for the full control effect
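FP read-out; VDR + SRC2-3 coactivator peptide; 23 nl compound by pintool; 2 h RT incubation; reagents held at 4 deg C, protected from light.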
PTAP TSG101 blk: blocks PTAP/TSG101 interaction to inhibit HIV-1 budding | Fluorescence polarization, FITC-PTAP peptide / Tsg101 binding | Potency, µM (highest dose often 115 µM), without a hit: at the top dose activity change, negative = inhibition, actives largely listed as inhibitors | 340,000 tested, under 10 active; active = well fitted inhibition curve with a large enough effect in the main read-out, with a control signal flat, not every such curve was filed as active; inconclusive = small, poorly fitted or top-dose-only effect, or effect the other way, or a change in a side signal; inactive = no such curve, though single readings can be large or run the other way; note: potency is the fitted concentration of half-maximal effect; % of control where 0% means no effect
Target sequence (Q99816 whole entry, looked up): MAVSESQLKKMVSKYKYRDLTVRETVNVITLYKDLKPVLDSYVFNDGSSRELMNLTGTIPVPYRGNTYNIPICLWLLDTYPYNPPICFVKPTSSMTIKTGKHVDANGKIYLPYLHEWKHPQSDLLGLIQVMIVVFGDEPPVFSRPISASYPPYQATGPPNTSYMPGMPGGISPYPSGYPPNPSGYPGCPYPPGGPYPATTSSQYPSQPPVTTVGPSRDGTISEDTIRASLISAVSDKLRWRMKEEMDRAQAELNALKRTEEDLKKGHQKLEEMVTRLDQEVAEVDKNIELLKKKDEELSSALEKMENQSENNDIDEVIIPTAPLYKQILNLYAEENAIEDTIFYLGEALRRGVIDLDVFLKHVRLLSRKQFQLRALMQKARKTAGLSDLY
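Fluorescence anisotropy tracks displacement of a FITC-tagged PTAP peptide (50 nM) from the Tsg101 binding domain (10 uM), following a 20 min room-temperature incubation at pH 7.5.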
uPA generation: inhibitors of cell surface uPA generation; AID 540303; 0.31% of 330,000 active; cell surface uPA generation assay, qHTS; Potency, µM (highest dose often 38.3 µM), inactives show at the top dose activity change, negative = inhibition, actives largely listed as inhibitors; active = well fitted inhibition curve with a large enough effect; inconclusive = small, poorly fitted or top-dose-only effect; inactive = no such curve, though single readings can be large or run the other way; tested in mouse RAW 264.7 cells; note: potency is the fitted concentration of half-maximal effect; % is set by controls: 0 for no effect and ±100 for the full control effect; nearly all actives have a fitted effect of over 55% in size
TSHR antagonist: human thyrotropin receptor antagonism | TSHR-expressing cells, TSH-stimulated cAMP HTRF, 2 h; stronger effect = lower value | activity change, negative = inhibition, % at 11.5 µM | P16473 | 0.2% of 330,000 active;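 active = activity change below a set negative limit, meaning inhibition stronger than a set level, cut at about -70% in these data; inconclusive = activity change between two set negative limits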; note: % is set by controls: 0 for no effect and ±100 for the full control effect
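Read-out is FRET at 665 nm (cryptate excitation 337 nm) from a cryptate-tagged anti-cAMP antibody, competed by cell cAMP against cAMP-d2. Compounds are tested on freshly harvested TSHR cells challenged with 4nM TSH (EC80) for 2 hours at 37 deg C.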
PLK1 PBD inh: blocks phosphopeptide binding to human PLK1 polo-box domain. Plk1 PBD binding of FITC phosphopeptide, fluorescence polarization. 2.8% of 360,000 active. AID 720504. Potency, µM, for the others: max response, negative = inhibition, usual class: inhibitors; note: potency is the fitted concentration of half-maximal effect; series mostly up to about 57 µM; % is set by controls: 0 for no effect and ±100 for the full control effect; nearly all actives have a fitted effect of over 65% in size
Numbers without * were called inactive; ? = inconclusive; / = not tested or not shown. In the library only some 3.1% were active in any assay of this set; here they are far more common. Unless noted, calls come from the whole dose curve; as a rule, active = well fitted curve in the direction sought with a large enough effect; inconclusive = small, poorly fitted or top-dose-only effect, or another doubt; inactive = no such curve, though single readings can be large; an effect the other way counts as inactive or inconclusive.

SMILES	VDR inhibitor	PTAP TSG101 blk	uPA generation	TSHR antagonist	PLK1 PBD inh
CCCS(=O)(=O)NC(=O)C1(C)CCCN(C(=O)c2cccc(OC(F)(F)F)c2)C1 (stereo not drawn)	/	/	/	/	-8%
CCC(CC)c1nnc(NC(=O)CS(=O)(=O)c2ccc(C)cc2)s1	45µM*	-2%	-3%	-7	12µM*
COc1cc(Cl)ccc1OCc1cc(C(=O)N2CCCCCCC2)no1	15%	-5%	24%	24	-15%
OC(COC(c1ccccc1)c1ccccc1)CN1CCOCC1 (stereo not drawn)	-25%	-4%	12%	-3	30µM*
Cc1cn(CC(=O)NCCNc2ccc([N+](=O)[O-])cn2)c(=O)[nH]c1=O	1%	-1%	7%	/	-14%
CCOC(=O)c1c(N)sc2c1CCS(=O)(=O)C2	-3%	-9%	-1%	5	27µM*
O=C1C(=O)N(C2CCN(C(=O)c3ccccc3Cl)CC2)CCN1Cc1ccc(F)cc1	-6%	/	/	/	/
COc1ccc(N2CSC3=C(C#N)C(c4cc(OC)ccc4OC)CC(=O)N3C2)c(OC)c1 (stereo not drawn)	16µM*	1%	?	-1	3.8µM*
Cc1ccc(NC(=S)NNS(=O)(=O)c2ccc3ccccc3c2)cc1Cl	-24%	1%	1%	3	19µM*
O=C(NCc1ccco1)c1cc([N+](=O)[O-])ccc1N1CCCCC1	?	-11%	-18%	15	24µM*
O=C(CSc1n[nH]c(-c2cccnc2)n1)OC1CCCCC1	?	1%	4%	16	12µM*
CCC(CC)c1nnc(NC(=O)CS(=O)(=O)Cc2ccccc2)s1	3%	-2%	5%	/	?
CC(C)CC(NC(=O)OCc1ccccc1)C(=O)NC(Cc1ccccc1)C(=O)CCl (stereo not drawn)	71µM*	-1%	-10%	/	-12%
CS(=O)(=O)C1=NSC2=NC(=O)/C(=C\c3ccc(OS(=O)(=O)c4ccccc4)cc3)C(=N)N21	35µM*	0%	0%	3	30µM*
CC(=O)c1cccc(NS(=O)(=O)c2ccc(N/C=C\C(=O)c3ccc(F)cc3)cc2)c1	-6%	0%	-15%	-34	-5%
CCN(Cc1ccccc1)C(=O)CSc1nc(C)cc(C)c1C#N	?	-5%	-4%	-5	21µM*
CSCC[C@H](NC(=O)[C@H](CC(C)C)NC(=O)CNC(=O)[C@H](Cc1ccccc1)NC(=O)[C@H](Cc1ccccc1)NC(=O)[C@H](CCC(N)=O)NC(=O)[C@H](CCC(N)=O)NC(=O)[C@@H]1CCCN1C(=O)[C@H](CCCCN)NC(=O)[C@@H]1CCCN1C(=O)[C@H](CCCN=C(N)N)NC(=O)CCCCC1SCC2NC(=O)NC21)C(N)=O (stereo partly drawn)	9%	/	/	/	/
CCOC(=O)c1c(NC(=O)c2nc(SCC)ncc2Cl)sc2c1CCCC2	14%	/	/	/	/
CN(CC(=O)Nc1ccc([N+](=O)[O-])cc1Br)Cc1c(F)cccc1Cl	-21%	-2%	12%	-15	27µM*
O=C(O)C1=C(OCc2ccc(F)c(F)c2)C(=O)NCC1	79µM*	0%	2%	-1	27µM*
CC(=O)c1cccc(N=Nc2c(-c3ccccc3)[nH]n(-c3ccccc3)c2=O)c1	-7%	2%	1%	-7	24µM*
C#CCNC(=O)C[C@@H]1C[C@@]2(C(=O)OCC)CCC=C2N(Cc2ccco2)C1=O	/	/	/	/	-7%
O=C(NCc1cccs1)c1ccc(S(=O)(=O)N2CCCCC2)cc1	?	0%	3%	13	13µM*
Cc1cccnc1NC(=O)Cn1nc(-c2ccccc2)oc1=S	?	-1%	-13%	31	24µM*
Cn1c(CNC(=O)CNC(=O)c2cccc(F)c2)cc(=O)n(C)c1=O	28%	-4%	3%	-3	-5%
SMILES	VDR inhibitor	PTAP TSG101 blk	uPA generation	TSHR antagonist	PLK1 PBD inh
N#Cc1c(-c2cccs2)nc(SCc2ccc(Cl)cc2)[nH]c1=O	-5%	-18%	1%	?	21µM*
O=C(COc1ccc(F)cc1)Nc1cccc(OCc2cc(=O)n3ccccc3n2)c1	14%	/	/	/	/
CC1=C(c2ccc(Cl)cc2)[N+](=O)C(C)(C)N1[O-]	-7%	0%	11%	-4	12µM*
Cc1ccc(C)c(NC(=O)C(CC(C)C)N2Cc3ccccc3C2=O)c1 (stereo not drawn)	3%	/	/	/	/
CC1CCN(c2nn3c(=O)c(C(=O)NCCCOC(C)C)cnc3s2)CC1	5%	/	/	/	/
COCOc1ccc(/C=C/C(=O)c2c(OCOC)cc(OCOC)c(CC=C(C)C)c2O)cc1OCOC	-1%	1%	3%	/	2%
CN(C)/C=N/c1sc2c(c1C#N)CCCCC2	-7%	-3%	-4%	9	-9%
COc1ccc(-n2ncc3c2ncn2nc(COc4ccc(Cl)cc4)nc32)cc1	3%	/	/	/	/
O=C(Nc1nc(-c2ccccc2)ns1)c1ccncc1	?	2%	2%	5	8.4µM*
CC(C)CN(CCNC(=O)c1cc(-c2cccs2)nc2ccccc12)CC(C)C	4%	/	/	/	/
Cc1c(-c2nsc(NC(=O)c3cccs3)n2)nnn1-c1ccc(F)cc1	0%	/	/	/	/
COc1ccccc1NC(=O)c1sc2nc(N3CCOCC3)c3c(c2c1N)CCCC3	2%	-2%	-3%	-4	-7%
CCOC(=O)C(C(=O)OCC)C(C(=O)OCC)N1CCOCC1 (stereo not drawn)	40µM*	1%	4%	20	24µM*
O=c1c2cn[nH]c2nc(SCc2cc(=O)n3cc(Br)ccc3n2)n1-c1ccc(Br)cc1	-6%	1%	-6%	2	21µM*
O=c1c(C(c2ccc(Cl)cc2)c2c(O)nc3n(c2=O)CCS3)c(O)nc2n1CCS2	?	-12%	14%	17	27µM*
Cc1cccc(N2CCN(C(=O)c3ccc(CS(=O)c4cccc(Cl)c4)o3)CC2)c1C (stereo not drawn)	12%	/	/	/	/
Cc1ccc(S(=O)(=O)N2[C@@H](c3ccc(C#N)cc3)C(C(=O)O)=C[C@H]2CC2CCCC2)cc1	?	-11%	10%	-8	30µM*
CCCS(=O)(=O)c1nc(S(=O)(=O)c2ccc(C)cc2)c(N(C)Cc2ccccc2)s1	17%	/	/	/	/
CC[C@H]1[C@@H]2C=C[C@@H]3[C@H]4C/C=C\C(=O)NCCC[C@@H]5NC(=O)C(=C5O)C(=O)CC[C@@H]4C[C@@H]3[C@H]2C[C@H]1C	40µM*	/	/	/	/
O=[N+]([O-])c1ccc(-c2cc(-c3ccc(Cl)cc3)n[nH]2)cc1	?	-1%	-3%	-5	3µM*
O=[N+]([O-])c1ccc(COc2ccccc2/C=N/O)cc1	-7%	-11%	-3%	2	5%
COc1cc(C(=S)N2CCN(C(c3ccccc3)c3ccccc3)CC2)cc(OC)c1O	?	-4%	3%	-15	13µM*
